# From article PMC7862700, “An all-to-all approach to the identification of sequence-specific readers for epigenetic DNA modifications on cytosine”
# Assays:
# Assay in all cases: DAPPL (digital affinity profiling via proximity ligation, sequencing); 10 mM Tris-HCl pH 7.5, 50 mM NaCl, 1 mM DTT, 4% glycerol, room temperature, 30 min; GST-TFs on glutathione beads, 16-mer random dsDNA library, 0.1% formaldehyde crosslink after washing; high values mean tight binding
# FLI1 = target: T1, FLI1 (Homo sapiens, UniProt Q01543 1-452); conditions: protein: recombinant; tags: N-terminal GST; dsDNA, one strand shown
# T1 sequence: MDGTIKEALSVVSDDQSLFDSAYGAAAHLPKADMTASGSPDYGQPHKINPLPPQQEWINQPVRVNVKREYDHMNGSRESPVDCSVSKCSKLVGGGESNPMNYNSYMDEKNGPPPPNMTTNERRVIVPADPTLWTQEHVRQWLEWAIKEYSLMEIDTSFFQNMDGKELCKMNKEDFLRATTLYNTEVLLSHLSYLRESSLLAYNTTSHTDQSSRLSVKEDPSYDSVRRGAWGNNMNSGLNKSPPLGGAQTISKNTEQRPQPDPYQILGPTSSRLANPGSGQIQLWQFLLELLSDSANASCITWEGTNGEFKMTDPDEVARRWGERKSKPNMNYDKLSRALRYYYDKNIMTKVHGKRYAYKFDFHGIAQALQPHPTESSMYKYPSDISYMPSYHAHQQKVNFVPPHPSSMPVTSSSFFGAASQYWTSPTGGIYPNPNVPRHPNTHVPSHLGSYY
# Summary of the method: (§1)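 Human transcription factors fused to GST were expressed in yeast, captured on glutathione beads, given DNA barcodes and pooled with a GST-only negative control. Pools were incubated with 200 nmole of a 16-mer random double-stranded DNA library in Tris/NaCl/DTT/glycerol buffer at room temperature for 30 min. They were then washed, crosslinked with 0.1% formaldehyde, proximity-ligated (BsaI/T4 ligase, 1 h, 37 °C), PCR-amplified and sequenced on an Illumina NextSeq500. Binding signal is each 6-mer's read frequency for a factor divided by its frequency for the GST control.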
# ELK1 = target: T2, ELK1 (Homo sapiens, UniProt P19419 1-428); conditions: protein: recombinant; tags: N-terminal GST; dsDNA, one strand shown
# T2 sequence: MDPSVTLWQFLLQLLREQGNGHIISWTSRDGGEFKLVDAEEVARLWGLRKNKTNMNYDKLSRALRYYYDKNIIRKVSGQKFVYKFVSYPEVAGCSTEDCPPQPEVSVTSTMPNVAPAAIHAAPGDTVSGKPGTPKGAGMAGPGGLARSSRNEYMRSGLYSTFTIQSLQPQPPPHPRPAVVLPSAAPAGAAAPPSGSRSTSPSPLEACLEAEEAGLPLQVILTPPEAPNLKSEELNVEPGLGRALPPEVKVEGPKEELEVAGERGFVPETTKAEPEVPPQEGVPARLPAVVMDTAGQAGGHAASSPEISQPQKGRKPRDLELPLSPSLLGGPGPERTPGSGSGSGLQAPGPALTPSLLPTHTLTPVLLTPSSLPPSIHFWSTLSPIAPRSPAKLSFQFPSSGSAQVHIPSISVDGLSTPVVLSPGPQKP
# Summary of the method: as §1
# GABPA = target: T3, GABPA (Homo sapiens, UniProt Q06546 1-454); conditions: protein: recombinant; tags: N-terminal GST; dsDNA, one strand shown
# T3 sequence: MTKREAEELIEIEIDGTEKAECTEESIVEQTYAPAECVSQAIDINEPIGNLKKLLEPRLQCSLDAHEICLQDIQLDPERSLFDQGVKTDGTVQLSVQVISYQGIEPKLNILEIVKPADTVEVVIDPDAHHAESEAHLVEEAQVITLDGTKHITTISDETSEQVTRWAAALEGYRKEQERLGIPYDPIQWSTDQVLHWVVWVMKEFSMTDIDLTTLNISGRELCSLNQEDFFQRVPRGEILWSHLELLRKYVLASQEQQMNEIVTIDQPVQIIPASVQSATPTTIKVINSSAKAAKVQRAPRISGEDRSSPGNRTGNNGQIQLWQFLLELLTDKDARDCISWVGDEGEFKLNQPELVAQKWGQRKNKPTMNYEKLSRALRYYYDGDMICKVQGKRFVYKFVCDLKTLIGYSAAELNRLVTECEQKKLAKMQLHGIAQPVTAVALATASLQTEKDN
# Summary of the method: as §1
# ERG = target: T4, ERG (Homo sapiens, UniProt P11308 1-479); conditions: protein: recombinant; tags: N-terminal GST; dsDNA, one strand shown
# T4 sequence: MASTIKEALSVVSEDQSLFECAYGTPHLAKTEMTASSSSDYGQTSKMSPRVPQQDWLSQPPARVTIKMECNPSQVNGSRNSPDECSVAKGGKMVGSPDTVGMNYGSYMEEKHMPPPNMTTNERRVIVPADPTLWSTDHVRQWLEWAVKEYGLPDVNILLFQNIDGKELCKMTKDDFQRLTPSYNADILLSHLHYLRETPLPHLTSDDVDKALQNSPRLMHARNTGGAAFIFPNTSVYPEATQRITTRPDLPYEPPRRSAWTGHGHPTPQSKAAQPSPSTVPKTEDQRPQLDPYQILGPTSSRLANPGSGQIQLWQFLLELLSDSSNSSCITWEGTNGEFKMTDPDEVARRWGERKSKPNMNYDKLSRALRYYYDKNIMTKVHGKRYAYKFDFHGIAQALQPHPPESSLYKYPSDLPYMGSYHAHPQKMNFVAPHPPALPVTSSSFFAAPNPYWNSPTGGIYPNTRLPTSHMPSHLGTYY
# Summary of the method: as §1
# ELF1 = ELF1 (Homo sapiens, UniProt P32519 1-619); conditions: protein: recombinant; tags: N-terminal GST; dsDNA, one strand shown
# Chain of ELF1 (P32519 whole entry): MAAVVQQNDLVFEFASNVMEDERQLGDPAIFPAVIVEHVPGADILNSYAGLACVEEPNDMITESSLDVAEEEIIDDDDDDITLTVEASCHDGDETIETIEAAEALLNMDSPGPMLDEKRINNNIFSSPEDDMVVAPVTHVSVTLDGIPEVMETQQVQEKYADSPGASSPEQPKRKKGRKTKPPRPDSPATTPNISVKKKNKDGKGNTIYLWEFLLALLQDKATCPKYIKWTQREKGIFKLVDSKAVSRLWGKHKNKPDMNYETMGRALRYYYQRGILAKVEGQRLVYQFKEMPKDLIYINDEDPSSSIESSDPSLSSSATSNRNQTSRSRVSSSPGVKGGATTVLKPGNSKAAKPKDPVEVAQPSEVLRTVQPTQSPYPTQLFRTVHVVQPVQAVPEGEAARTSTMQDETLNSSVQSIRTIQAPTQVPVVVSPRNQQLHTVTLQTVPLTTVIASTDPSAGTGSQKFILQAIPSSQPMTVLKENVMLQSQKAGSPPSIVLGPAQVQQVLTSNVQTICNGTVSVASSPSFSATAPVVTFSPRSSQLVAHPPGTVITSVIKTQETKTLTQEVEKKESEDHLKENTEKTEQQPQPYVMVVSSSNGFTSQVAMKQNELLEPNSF
# Summary of the method: as §1
# EHF = target: T5, EHF (Homo sapiens, UniProt Q9NZC4 1-300); conditions: protein: recombinant; tags: N-terminal GST; dsDNA, one strand shown
# T5 sequence: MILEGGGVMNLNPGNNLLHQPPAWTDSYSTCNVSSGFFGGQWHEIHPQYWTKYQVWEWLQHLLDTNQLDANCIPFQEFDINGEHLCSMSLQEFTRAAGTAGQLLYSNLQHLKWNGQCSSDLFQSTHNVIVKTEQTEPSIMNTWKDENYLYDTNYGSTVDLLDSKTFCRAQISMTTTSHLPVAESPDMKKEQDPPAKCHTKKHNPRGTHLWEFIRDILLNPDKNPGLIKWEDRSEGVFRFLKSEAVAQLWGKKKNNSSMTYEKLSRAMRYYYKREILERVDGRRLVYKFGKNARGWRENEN
# Summary of the method: as §1
# SPI1 = SPI1 (Homo sapiens, UniProt P17947 1-270); conditions: protein: recombinant; tags: N-terminal GST; dsDNA, one strand shown
# Summary of the method: as §1
# SPIB = SPIB (Homo sapiens, UniProt Q01892 1-262); conditions: protein: recombinant; tags: N-terminal GST; dsDNA, one strand shown
# Chain of SPIB (Q01892 whole entry): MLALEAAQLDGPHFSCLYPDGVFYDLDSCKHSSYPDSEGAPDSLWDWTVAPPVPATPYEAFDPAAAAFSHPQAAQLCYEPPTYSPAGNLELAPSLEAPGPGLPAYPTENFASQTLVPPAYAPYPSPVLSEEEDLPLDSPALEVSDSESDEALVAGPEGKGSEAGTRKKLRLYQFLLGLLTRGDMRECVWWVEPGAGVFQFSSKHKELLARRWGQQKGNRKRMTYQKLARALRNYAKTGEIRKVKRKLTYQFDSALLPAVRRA
# Summary of the method: as §1
# ELK3 = target: T6, ELK3 (Homo sapiens, UniProt P41970 1-407); conditions: protein: recombinant; tags: N-terminal GST; dsDNA, one strand shown
# T6 sequence: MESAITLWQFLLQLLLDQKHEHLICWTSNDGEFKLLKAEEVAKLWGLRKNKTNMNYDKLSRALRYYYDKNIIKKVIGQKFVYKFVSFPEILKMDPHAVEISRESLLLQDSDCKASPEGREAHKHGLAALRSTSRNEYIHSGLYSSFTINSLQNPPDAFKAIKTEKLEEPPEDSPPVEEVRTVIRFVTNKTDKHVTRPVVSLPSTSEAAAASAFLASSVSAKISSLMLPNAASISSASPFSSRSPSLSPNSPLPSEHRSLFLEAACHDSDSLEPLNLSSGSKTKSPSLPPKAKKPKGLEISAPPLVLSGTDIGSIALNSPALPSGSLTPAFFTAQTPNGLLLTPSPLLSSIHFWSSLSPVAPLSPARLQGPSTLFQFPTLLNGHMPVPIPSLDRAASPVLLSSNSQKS
# Summary of the method: as §1
# FEV = target: T7, FEV (Homo sapiens, UniProt Q99581 1-238); conditions: protein: recombinant; tags: N-terminal GST; dsDNA, one strand shown
# T7 sequence: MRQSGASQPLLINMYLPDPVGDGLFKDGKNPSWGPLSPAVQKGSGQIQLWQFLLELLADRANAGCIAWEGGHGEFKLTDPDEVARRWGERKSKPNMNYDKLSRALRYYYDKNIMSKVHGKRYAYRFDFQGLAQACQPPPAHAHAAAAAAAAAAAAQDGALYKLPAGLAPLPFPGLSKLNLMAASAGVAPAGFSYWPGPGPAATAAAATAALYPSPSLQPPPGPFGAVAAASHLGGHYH
# Summary of the method: as §1
# ETV5 = ETV5 (Homo sapiens, UniProt P41161 1-510); conditions: protein: recombinant; tags: N-terminal GST; dsDNA, one strand shown
# Chain of ETV5 (P41161 whole entry): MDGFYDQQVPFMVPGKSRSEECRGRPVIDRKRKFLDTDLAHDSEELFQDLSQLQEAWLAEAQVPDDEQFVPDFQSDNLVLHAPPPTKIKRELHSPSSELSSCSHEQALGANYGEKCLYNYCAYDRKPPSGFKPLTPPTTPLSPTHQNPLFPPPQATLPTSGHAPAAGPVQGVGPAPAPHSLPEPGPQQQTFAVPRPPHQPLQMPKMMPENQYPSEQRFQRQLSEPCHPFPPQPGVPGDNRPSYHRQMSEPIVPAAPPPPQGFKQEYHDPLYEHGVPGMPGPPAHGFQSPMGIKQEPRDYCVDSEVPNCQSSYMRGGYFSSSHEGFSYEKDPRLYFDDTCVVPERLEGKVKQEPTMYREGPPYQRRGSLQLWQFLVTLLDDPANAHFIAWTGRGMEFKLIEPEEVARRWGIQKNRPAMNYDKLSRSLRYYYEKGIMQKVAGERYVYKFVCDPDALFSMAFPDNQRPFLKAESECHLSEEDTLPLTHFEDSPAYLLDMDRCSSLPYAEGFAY
# Summary of the method: as §1
# HSF1 = HSF1 (Homo sapiens, UniProt Q00613 1-529); conditions: protein: recombinant; tags: N-terminal GST; chain copies: 3; dsDNA, one strand shown
# Chain of HSF1 (Q00613 whole entry): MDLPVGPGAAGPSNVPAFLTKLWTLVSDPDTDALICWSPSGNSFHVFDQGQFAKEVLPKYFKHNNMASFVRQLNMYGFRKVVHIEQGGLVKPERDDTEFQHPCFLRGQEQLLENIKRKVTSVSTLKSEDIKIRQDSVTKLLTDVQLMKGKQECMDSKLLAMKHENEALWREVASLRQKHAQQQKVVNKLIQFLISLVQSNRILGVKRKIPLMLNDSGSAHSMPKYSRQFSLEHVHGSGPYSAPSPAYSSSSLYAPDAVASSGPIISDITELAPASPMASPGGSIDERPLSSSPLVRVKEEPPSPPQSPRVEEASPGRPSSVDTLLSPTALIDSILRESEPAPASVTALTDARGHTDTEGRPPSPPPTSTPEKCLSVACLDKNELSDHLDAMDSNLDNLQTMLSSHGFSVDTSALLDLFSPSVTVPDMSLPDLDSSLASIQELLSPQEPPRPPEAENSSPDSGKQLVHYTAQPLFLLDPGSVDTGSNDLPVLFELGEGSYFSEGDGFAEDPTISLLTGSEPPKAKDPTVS
# Summary of the method: as §1
# SPIC = target: T8, SPIC (Homo sapiens, UniProt Q8N5J4 1-248); conditions: protein: recombinant; tags: N-terminal GST; dsDNA, one strand shown
# T8 sequence: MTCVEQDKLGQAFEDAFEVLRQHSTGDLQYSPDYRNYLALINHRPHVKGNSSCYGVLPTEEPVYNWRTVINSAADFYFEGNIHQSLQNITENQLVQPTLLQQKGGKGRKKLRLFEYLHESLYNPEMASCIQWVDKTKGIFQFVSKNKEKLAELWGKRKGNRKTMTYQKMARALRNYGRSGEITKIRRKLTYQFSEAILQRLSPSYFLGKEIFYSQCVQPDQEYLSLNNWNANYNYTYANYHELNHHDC
# Summary of the method: as §1
# ELF4 = ELF4 (Homo sapiens, UniProt Q99607 1-663); conditions: protein: recombinant; tags: N-terminal GST; dsDNA, one strand shown
# Chain of ELF4 (Q99607 whole entry): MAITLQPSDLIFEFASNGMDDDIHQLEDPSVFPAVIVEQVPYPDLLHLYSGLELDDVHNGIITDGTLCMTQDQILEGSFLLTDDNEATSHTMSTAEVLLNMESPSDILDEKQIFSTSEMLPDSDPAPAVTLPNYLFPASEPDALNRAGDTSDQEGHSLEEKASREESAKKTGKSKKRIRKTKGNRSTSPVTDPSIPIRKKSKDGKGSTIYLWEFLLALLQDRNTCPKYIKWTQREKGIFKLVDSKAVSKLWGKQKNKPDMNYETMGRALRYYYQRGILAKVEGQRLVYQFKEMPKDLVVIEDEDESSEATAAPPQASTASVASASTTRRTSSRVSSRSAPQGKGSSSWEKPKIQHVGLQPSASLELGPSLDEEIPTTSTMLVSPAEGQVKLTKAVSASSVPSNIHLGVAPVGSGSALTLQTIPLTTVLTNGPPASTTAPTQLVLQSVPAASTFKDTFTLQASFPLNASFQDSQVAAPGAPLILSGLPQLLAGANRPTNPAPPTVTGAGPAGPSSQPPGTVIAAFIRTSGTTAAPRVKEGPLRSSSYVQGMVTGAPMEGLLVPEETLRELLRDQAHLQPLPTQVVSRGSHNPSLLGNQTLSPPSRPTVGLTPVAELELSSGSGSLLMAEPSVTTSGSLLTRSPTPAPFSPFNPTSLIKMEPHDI
# Summary of the method: as §1
# ELK4 = target: T9, ELK4 (Homo sapiens, UniProt P28324-2 1-405); conditions: protein: recombinant; tags: N-terminal GST; dsDNA, one strand shown
# T9 sequence: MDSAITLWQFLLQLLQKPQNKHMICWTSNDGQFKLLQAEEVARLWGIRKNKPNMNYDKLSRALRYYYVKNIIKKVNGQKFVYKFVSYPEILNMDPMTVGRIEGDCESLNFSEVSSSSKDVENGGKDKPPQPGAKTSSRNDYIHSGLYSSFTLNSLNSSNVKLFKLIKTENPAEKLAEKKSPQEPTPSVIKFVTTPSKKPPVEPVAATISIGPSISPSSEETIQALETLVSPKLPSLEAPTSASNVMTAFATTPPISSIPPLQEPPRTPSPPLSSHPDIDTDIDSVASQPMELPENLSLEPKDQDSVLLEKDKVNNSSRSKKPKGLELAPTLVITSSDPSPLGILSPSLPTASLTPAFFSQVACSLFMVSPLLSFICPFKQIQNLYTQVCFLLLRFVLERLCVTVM
# Summary of the method: as §1
# ETV2 = target: T10, ETV2 (Homo sapiens, UniProt O00321 1-342); conditions: protein: recombinant; tags: N-terminal GST; dsDNA, one strand shown
# T10 sequence: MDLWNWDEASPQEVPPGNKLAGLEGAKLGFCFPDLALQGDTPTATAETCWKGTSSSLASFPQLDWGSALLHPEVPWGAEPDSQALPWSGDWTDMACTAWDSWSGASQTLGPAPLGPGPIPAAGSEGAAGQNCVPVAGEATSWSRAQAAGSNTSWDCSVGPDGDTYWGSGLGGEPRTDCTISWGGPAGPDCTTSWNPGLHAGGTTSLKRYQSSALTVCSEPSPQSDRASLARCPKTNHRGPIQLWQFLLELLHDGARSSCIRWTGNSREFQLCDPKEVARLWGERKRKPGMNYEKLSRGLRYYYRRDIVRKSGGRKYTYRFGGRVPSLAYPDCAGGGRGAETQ
# Summary of the method: as §1
# ELF3 = target: T11, ELF3 (Homo sapiens, UniProt P78545 1-371); conditions: protein: recombinant; tags: N-terminal GST; dsDNA, one strand shown
# T11 sequence: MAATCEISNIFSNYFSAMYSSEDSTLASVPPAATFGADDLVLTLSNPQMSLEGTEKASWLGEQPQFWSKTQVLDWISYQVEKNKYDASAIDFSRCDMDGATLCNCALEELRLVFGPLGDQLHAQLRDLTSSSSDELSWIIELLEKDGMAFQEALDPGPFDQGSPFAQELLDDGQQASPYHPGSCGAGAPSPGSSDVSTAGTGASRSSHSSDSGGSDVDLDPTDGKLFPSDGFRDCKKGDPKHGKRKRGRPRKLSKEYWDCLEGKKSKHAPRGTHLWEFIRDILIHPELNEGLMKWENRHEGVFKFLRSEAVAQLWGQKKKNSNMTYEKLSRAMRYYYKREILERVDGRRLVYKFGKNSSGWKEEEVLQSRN
# Summary of the method: as §1
# CRX = CRX (Homo sapiens, UniProt O43186 1-299); conditions: protein: recombinant; tags: N-terminal GST; dsDNA, one strand shown
# Chain of CRX (O43186 whole entry): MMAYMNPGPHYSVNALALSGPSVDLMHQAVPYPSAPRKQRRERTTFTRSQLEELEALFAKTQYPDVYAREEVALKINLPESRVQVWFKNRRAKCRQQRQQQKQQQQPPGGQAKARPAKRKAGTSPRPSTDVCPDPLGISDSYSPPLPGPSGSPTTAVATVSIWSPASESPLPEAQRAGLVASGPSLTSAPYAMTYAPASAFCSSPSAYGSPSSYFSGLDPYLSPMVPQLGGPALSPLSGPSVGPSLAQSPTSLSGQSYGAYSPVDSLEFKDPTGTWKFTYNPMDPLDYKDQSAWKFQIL
# Summary of the method: as §1
# ETV1 = ETV1 (Homo sapiens, UniProt P50549 1-477); conditions: protein: recombinant; tags: N-terminal GST; dsDNA, one strand shown
# Chain of ETV1 (P50549 whole entry): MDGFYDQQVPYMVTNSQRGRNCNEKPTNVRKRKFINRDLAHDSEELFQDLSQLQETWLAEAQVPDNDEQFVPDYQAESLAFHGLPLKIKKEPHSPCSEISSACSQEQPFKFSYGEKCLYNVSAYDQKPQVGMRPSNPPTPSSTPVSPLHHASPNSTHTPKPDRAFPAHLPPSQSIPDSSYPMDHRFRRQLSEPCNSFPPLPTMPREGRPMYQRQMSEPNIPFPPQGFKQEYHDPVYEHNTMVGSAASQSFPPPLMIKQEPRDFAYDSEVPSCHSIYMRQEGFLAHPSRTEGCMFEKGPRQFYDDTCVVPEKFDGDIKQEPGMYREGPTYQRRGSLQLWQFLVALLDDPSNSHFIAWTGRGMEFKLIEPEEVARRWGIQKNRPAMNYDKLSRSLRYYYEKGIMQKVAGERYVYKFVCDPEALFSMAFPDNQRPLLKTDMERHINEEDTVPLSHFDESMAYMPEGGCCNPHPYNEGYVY
# Summary of the method: as §1
sequence,measurement,setting,value
ATCCTC,binding signal,FLI1,"1.48 fold enrichment (6-mer frequency, TF over GST control)"
same,binding signal,ELK1,"1.47 fold enrichment (6-mer frequency, TF over GST control)"
same,binding signal,GABPA,"1.55 fold enrichment (6-mer frequency, TF over GST control)"
same,binding signal,ERG,"1.52 fold enrichment (6-mer frequency, TF over GST control)"
same,binding signal,ELF1,"1.48 fold enrichment (6-mer frequency, TF over GST control)"
same,binding signal,EHF,"1.39 fold enrichment (6-mer frequency, TF over GST control)"
same,binding signal,SPI1,"1.51 fold enrichment (6-mer frequency, TF over GST control)"
same,binding signal,SPIB,"1.41 fold enrichment (6-mer frequency, TF over GST control)"
same,binding signal,ELK3,"1.36 fold enrichment (6-mer frequency, TF over GST control)"
same,binding signal,FEV,"1.48 fold enrichment (6-mer frequency, TF over GST control)"
same,binding signal,ETV5,"1.46 fold enrichment (6-mer frequency, TF over GST control)"
same,binding signal,HSF1,"1.67 fold enrichment (6-mer frequency, TF over GST control)"
same,binding signal,SPIC,"1.31 fold enrichment (6-mer frequency, TF over GST control)"
same,binding signal,ELF4,"1.47 fold enrichment (6-mer frequency, TF over GST control)"
same,binding signal,ELK4,"1.39 fold enrichment (6-mer frequency, TF over GST control)"
same,binding signal,ETV2,"1.68 fold enrichment (6-mer frequency, TF over GST control)"
same,binding signal,ELF3,"1.42 fold enrichment (6-mer frequency, TF over GST control)"
same,binding signal,CRX,"2.46 fold enrichment (6-mer frequency, TF over GST control)"
same,binding signal,ETV1,"1.55 fold enrichment (6-mer frequency, TF over GST control)"
